# Out of some 2,300 compounds screened, about 1,100 (48%) were called active. No rule for the calls is given here. The set was probably picked from earlier hits. The list shows a part of the results. Measured potencies and affinities stand elsewhere.
# Experiment: inhibitors in S. typhi counter-screen strain, dose response, counter-screen for PhoP regulon inhibitor project, fluorescence, 4 h (AID 2384)
# Details: S. typhi GFP reporter counter-screen; series mostly up to 150 µM; inhibition: at the top concentration
row,SMILES,inhibition
1,O=C(NCc1ccco1)C1CCN(C(=O)c2cc3sccc3n2Cc2ccc(Cl)cc2)CC1,4.77% (inactive)
2,Nc1nc(SCC(=O)N2CCCC2)[nH]c(=O)c1NC(=O)c1cccs1,17.8% (inactive)
3,Clc1ccc(OCc2nc(-c3ccc(Br)o3)no2)cc1,-18.3% (inactive)
4,CCOc1ccc(-c2ccc(SCC(=O)N3CCOCC3)nn2)cc1,-7.13% (inactive)
5,NC(=O)c1ccc[n+]([C@H]2O[C@@H](COP(=O)([O-])OP(=O)(O)OC[C@H]3O[C@@H](n4cnc5c(N)ncnc54)[C@H](O)[C@@H]3O)[C@H](O)[C@@H]2O)c1,-10.8% (inactive)
6,CN1CCCN(C(=O)COc2ccc(F)cc2Cl)CC1,0.57% (inactive)
7,Cc1cc(NC(=O)COC(=O)c2cccc(S(=O)(=O)N(C)C3CCCCC3)c2)no1,-11.6% (inactive)
8,COC(=O)c1sccc1NC(=S)NCc1ccc(Cl)cc1,33.3% (inactive)
9,COC(=O)CNc1n[nH]c(=S)[nH]c1=O,26.9% (inactive)
10,C/[N+]([O-])=C1\Cc2ccccc2C1=O,-21.2% (inactive)
11,NC1=C(Br)C(=O)c2ccccc2C1=O,22.2% (inactive)
12,Clc1ccc2c(NCc3ccccn3)ccnc2c1,-0.79% (inactive)
13,O=C(NCc1cccs1)C(=O)NCC(c1ccco1)N1CCN(c2ccc(F)cc2)CC1 (stereo unspecified),1.68% (inactive)
14,CCC(=O)N1CCc2cc(S(=O)(=O)NCCCN3CCN(Cc4ccccc4)CC3)ccc21,-9.6% (inactive)
15,COc1ccc(NC(=O)C(Cc2ccccc2)n2cccc2)cc1 (stereo unspecified),9.62% (inactive)
16,CC(C)NC(=O)c1cc(-c2ccc(Br)cc2)on1,10.1% (inactive)
17,CC(=O)NCc1ccc(C(=O)CCl)cc1,18.7% (inactive)
18,Cc1c(C)n(C)c2ccc(C(=O)NCc3cccs3)cc12,-3.78% (inactive)
19,COc1ccc(Cl)cc1NC(=O)CCN1CCOCC1,13.3% (inactive)
20,O=C(NCCCN1CCOCC1)C(C(=O)c1ccccc1)n1ccccc1=O (stereo unspecified),2.1% (inactive)
21,CCCC1(c2ccccc2)NC(=O)N(CC(=O)Nc2cc(S(=O)(=O)N3CCOCC3)ccc2Cl)C1=O (stereo unspecified),-4.71% (inactive)
22,Cc1ccc(C)c(NC(=O)CSc2nnc([C@@H](N)Cc3c[nH]c4ccccc34)o2)c1,33.6% (inactive)
23,COCCNC(=O)c1cccc(OC2CCN(Cc3ccccc3C)CC2)c1,-4.82% (inactive)
24,COc1ccc(C(=O)C2CCN(CC(=O)Nc3cc(C)cc(C)c3)CC2)cc1,26.4% (inactive)

row,SMILES,inhibition
1,O=C(O)c1ccc(CSc2nnnn2C2CCCCC2)cc1,-28% (inactive)
2,COCCNC(=O)CN(C(=O)CCC(=O)Nc1ccccn1)c1ccc(F)c(Cl)c1,1.46% (inactive)
3,COCCN1C(=O)C(=O)/C(=C(/O)c2cccc(OC)c2)C1c1ccncc1 (stereo unspecified),4.45% (inactive)
4,Cc1ccc(CCN2C(=O)CCC2(C)C(=O)NC2CCCC2)cc1 (stereo unspecified),2.68% (inactive)
5,FC(F)(F)c1ccccc1NC1=NCCC1,7.38% (inactive)
6,CCN(CC)CC#CC(C)OCOCC#CCOC (stereo unspecified),-8.61% (inactive)
7,Cc1ccc2[nH]cc(CCNC(=O)c3cccnc3)c2c1,-28.4% (inactive)
8,Cc1cc(C)cc(CSc2nnc(C)c(=O)[nH]2)c1,30.6% (inactive)
9,COC(=O)c1c(-c2cccc(C)c2)csc1N,-0.42% (inactive)
10,COC(=O)c1cc2ccsc2n1CC(=O)N(C)c1ccccc1,13.3% (inactive)
11,COc1c(Br)cc2c(C)c(C(=O)N3CCOCC3)oc2c1Br,-36.3% (inactive)
12,Cn1c(=O)cc(SCC(=O)N2CCN(C3CCCCC3)CC2)c2ccccc21,9.71% (inactive)
13,COc1ccccc1C(=O)N1CC2(C)CC1CC(C)(C)C2 (stereo unspecified),-20.3% (inactive)
14,NC(=O)COc1c(-c2ccco2)oc2ccccc2c1=O,-26% (inactive)
15,O=C(NCc1ccc2c(c1)OCO2)c1ccc2c(c1)C(=O)N(Cc1cccnc1)C2=O,4.44% (inactive)
16,Cc1ncc(CC(=O)n2cc(C(=O)c3cc(F)ccc3O)cn2)s1,27.9% (inactive)
17,CCC(C)n1c(SCC(=O)NCc2ccco2)nnc1-c1cccc(S(=O)(=O)N2CCOCC2)c1 (stereo unspecified),3.8% (inactive)
18,COc1cc(C)c(Cl)cc1S(=O)(=O)n1cnc(C)c1,13.2% (inactive)
19,CC1CC(C)CN(C(=O)c2ccc(NC(=O)c3ccc(=O)[nH]c3)cc2)C1 (stereo unspecified),20% (inactive)
20,COc1ccccc1NC(=O)CSC1CC(=O)N(c2ccc3c(c2)OCO3)C1=O (stereo unspecified),23.1% (inactive)
21,COc1cccc(NC(=O)N2CCCC(C(=O)Nc3ccccc3OC)C2)c1 (stereo unspecified),-26.5% (inactive)
22,CN(C)/C=N/c1ncc(C(=O)c2ccc(Cl)cc2)s1,-34.4% (inactive)
23,CCN(CC)CCCCCCCCOC(=O)c1cc(OC)c(OC)c(OC)c1,-0.35% (inactive)
24,CSc1ccc(NC(=O)C(C)N2CCN(C)CC2)cc1 (stereo unspecified),16.4% (inactive)

row,SMILES,inhibition
1,CCn1cc(C(=O)NCCc2ccccc2)c(=O)c2cc(F)c(N3CCN(C)CC3)cc21,5.9% (inactive)
2,O=C(CCc1nc2ccccc2s1)NC1CCOC1=O (stereo unspecified),1.3% (inactive)
3,CCOc1ccc2nc(NC(=O)C3=NNC(=O)CC3)sc2c1,4.7% (inactive)
4,CCCCn1cnc2cc(NCc3cccc(OC)c3O)ccc21,18.8% (inactive)
5,COC(=O)NNS(=O)(=O)c1ccc(C)cc1,37.3% (inactive)
6,CCOc1ccccc1NC(=O)NS(=O)(=O)c1ccc(C)cc1,-13% (inactive)
7,CC(=O)Nc1ccc(S(=O)(=O)Nc2nc3ccccc3nc2Nc2cccc(S(N)(=O)=O)c2)cc1,-9.28% (inactive)
8,COc1ccc(C(=O)NNS(=O)(=O)c2ccccc2)cc1OC,2.97% (inactive)
9,Cc1cc(C)c(S(=O)(=O)Nc2cccnc2)c(C)c1,-3.5% (inactive)
10,Cc1ccc(C)c(SCC(=O)Nc2ccc(S(=O)(=O)Nc3ncccn3)cc2)c1,-5.02% (inactive)
11,Cc1ccc(S(=O)(=O)NC(C)(C)CSc2nnc(N)s2)cc1,-24.4% (inactive)
12,Cc1cccc(NCN2C(=O)c3ccccc3C2=O)c1,6.6% (inactive)
13,O=C(COC(=O)CNC(=O)c1ccccc1)Nc1ccc(F)c([N+](=O)[O-])c1,-8.3% (inactive)
14,CCOc1ccc(C2CC(=O)NC(SCC(=O)OC)=C2C#N)cc1 (stereo unspecified),-12.6% (inactive)
15,COc1cc(S(=O)(=O)N2CCN(C(=O)c3ccco3)CC2)c(OC)cc1C,7.78% (inactive)
16,COc1ccc(-n2nnc3c(SCC(=O)N4CCCc5ccccc54)ncnc32)cc1,-11.9% (inactive)
17,Cc1c(C(=O)N2CCN(Cc3ccccc3)CC2)sc2ncnc(N3CCOCC3)c12,-6.98% (inactive)
18,O=C(Nc1ccccc1)c1cccnc1N1CCOCC1,-26.5% (inactive)
19,CCC(Sc1nccn1C)C(=O)Nc1nnc(C)s1 (stereo unspecified),-18.7% (inactive)
20,N#Cc1ccc(C2=NC(C(F)(F)F)(C(F)(F)F)c3c(n(Cc4ccco4)c(=O)[nH]c3=O)N2)cc1,-0.36% (inactive)
21,COCCNC(=O)Cn1cnc2c1c(=O)n(C)c(=O)n2C,8.18% (inactive)
22,Cc1[nH]c2ccccc2c1/C=N/Nc1nc2ccccc2[nH]1,11.7% (inactive)
23,Cc1cc(C)c2c(N)c(C(=O)c3ccc(Cl)c(Cl)c3)sc2n1,-3.82% (inactive)
